# Assay results reported in PubChem BioAssay (EPA / NIEHS).
# Several values for one entry are separate records, joined by “and”; a condition that tells them apart may be missing. Identical values can stand only once. Records with an inconclusive call do not appear. Activity calls are given as the source filed them. How the source made its calls: active means hit-call score of the fitted dose curve at least 0.9, where 1 is the maximum; inconclusive means response in the unintended direction; inactive means score below 0.9.
# Assays:
# [1] = molecular target: rat Serotonin, 5-Hydroxytryptamine Receptor 1 (5HT1), Non-Selective Binding, Htr1a (gene 24473) (UniProt P19327); test: NVS_GPCR_r5HT1_NonSelective: NovaScreen (NVS) G Protein-Coupled Receptor Assay for rat Serotonin, 5-Hydroxytryptamine Receptor 1 (5HT1), Non-Selective Binding (AID 2283286)
# Summary of the method: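 Rat cortical membranes, radioligand displacement, 1 h incubation, read by filter scintillation. Primary screen in duplicate at 25 uM. Hits (e.g. ≥30% inhibition) went to concentration-response up to 50 uM, fitted as loss of binding versus DMSO.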
# [2] = system: rat Adrenergic, Alpha 1B Receptor (Adra1B), gene 24173; test: NVS_GPCR_rAdra1B: NovaScreen (NVS) G Protein-Coupled Receptor Assay for rat Adrenergic, Alpha 1B Receptor (Adra1B) (AID 2283297)
# Summary of the method: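 Rat liver membranes, radioligand displacement with filter-based scintillation detection, 1 h incubation. Primary screen in duplicate at 25 uM; actives retested in concentration series; activity relative to DMSO.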
# [3] = molecular target: rat Adrenergic, Alpha 1, Non-selective Receptor (Adra1), Adra1a (gene 29412) (UniProt P43140); test: NVS_GPCR_rAdra1_NonSelective: NovaScreen (NVS) G Protein-Coupled Receptor Assay for rat Adrenergic, Alpha 1, Non-selective Receptor (Adra1) (AID 2283289)
# Summary of the method: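 Rat forebrain membranes; radioligand displacement read by filter-based scintillation counting 1 h after dosing. Primary screen in duplicate at 25 uM; hits (e.g. ≥30% inhibition) rerun as concentration–response to 50 uM max. Fitted versus DMSO.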
# [4] = molecular target: rat Adrenergic, Alpha 1A Receptor (Adra1A), Adra1a (gene 29412) (UniProt P43140); test: NVS_GPCR_rAdra1A: NovaScreen (NVS) G Protein-Coupled Receptor Assay for rat Adrenergic, Alpha 1A Receptor (Adra1A) (AID 2283296)
# Summary of the method: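 Rat cortical membranes pretreated with chlorethyl clonidine; competitive radioligand displacement, 1 h. Filter-based scintillation counting. Primary screen in duplicate at 25 uM, actives followed in concentration series.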
# [5] = molecular target: rat Adrenergic Receptor, Alpha 2 (Adra2), Non-selective Binding, Adra2a (gene 25083) (UniProt P22909); test: NVS_GPCR_rAdra2_NonSelective: NovaScreen (NVS) G Protein-Coupled Receptor Assay for rat Adrenergic Receptor, Alpha 2 (Adra2), Non-selective Binding (AID 2283299)
# Summary of the method: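 Rat cortical membranes, radioligand competitive displacement read by filter-based scintillation counting 1.25 hours after dosing. Primary screen in duplicate at 25 uM; actives followed up in concentration series.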
# Adra2b (gene 24174) = Adra2b (gene 24174) (UniProt P19328); test: NVS_GPCR_rmAdra2B: NovaScreen (NVS) G Protein-Coupled Receptor Assay for hybird cells Adrenergic, Alpha 2B Receptor (Adra2B) (AID 2283306)
# Summary of the method: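 Radioligand filter-binding assay on membrane proteins from neuroglioma/blastoma hybrid cells (rodent), 1 h after dosing; scintillation counting, loss of signal vs DMSO. Primary screen in duplicate at 25 uM, actives then run in concentration series.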
# [6] = system: rabbit Platelet Activating Factor Receptor (PAF), gene 100354046; test: NVS_GPCR_rabPAF: NovaScreen (NVS) G Protein-Coupled Receptor Assay for rabbit Platelet Activating Factor Receptor (PAF) (AID 2283287)
# Summary of the method: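 Rabbit platelet membrane preparation; radioligand displacement read by filter-based scintillation counting 1 h after dosing, loss of signal versus DMSO. Primary screen in duplicate at 25 uM, actives followed up in concentration series.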
# [7] = system: 5-hydroxytryptamine receptor 2C (pig); test: NVS_GPCR_p5HT2C: NovaScreen (NVS) G Protein-Coupled Receptor Assay for pig Serotonin, 5-Hydroxytryptamine Receptor 2C (5HT2C) (AID 2283288)
# Summary of the method: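 Pig choroid plexus membranes; radioligand competitive binding, filter-based scintillation counting, read 1 h after dosing. Primary screen in duplicate at 25 uM; actives then run as concentration series; loss of signal versus DMSO baseline.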
# [8] = molecular target: human Opioid Receptor Mu (Opiate Mu), OPRM1 (gene 4988) (UniProt P35372); test: NVS_GPCR_hOpiate_mu: NovaScreen (NVS) G Protein-Coupled Receptor Assay for human Opioid Receptor Mu (Opiate Mu) (AID 2283290);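 further: hits lower bound tracer signal versus DMSO meaning displacement of the ligand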
# Summary of the method: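 Primary screen in duplicate at 25 uM, with actives followed in concentration series. CHO-derived receptor membranes, cell-free; bound radioligand read by scintillation counting after filtration at 2.5 h, decrease scored against DMSO.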
# [9] = molecular target: guinea pig Serotonin, 5-Hydroxytryptamine Receptor 4 (5HT4), HTR4 (gene 100135548) (UniProt O70528); test: NVS_GPCR_g5HT4: NovaScreen (NVS) G Protein-Coupled Receptor Assay for guinea pig Serotonin, 5-Hydroxytryptamine Receptor 4 (5HT4) (AID 2283294)
# Summary of the method: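 Guinea pig striatal membranes; radioligand competitive displacement, filtration and scintillation counting after 1 h. Primary screen in duplicate at 25 uM; actives then tested in concentration series; loss of binding signal fitted relative to DMSO.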
# [10] = molecular target: rat Neurokinin-3 Receptor (NK3), Tacr3 (gene 24808) (UniProt P16177); test: NVS_GPCR_rNK3: NovaScreen (NVS) G Protein-Coupled Receptor Assay for rat Neurokinin-3 Receptor (NK3) (AID 2283310)
# Summary of the method: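 Rat cortical membranes; radioligand binding with filtration and scintillation counting, 2 h after dosing. Primary screen in duplicate at 25 uM, then concentration-response up to 50 uM; loss of binding signal relative to DMSO.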
# [11] = molecular target: rat Opioid Receptor, Non-selective Sodium (Na+) Binding, Oprm1 (gene 25601) (UniProt P33535); test: NVS_GPCR_rOpiate_NonSelectiveNa: NovaScreen (NVS) G Protein-Coupled Receptor Assay for rat Opioid Receptor, Non-selective Sodium (Na+) Binding (AID 2283311)
# Summary of the method: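 Rat forebrain membranes, radioligand displacement with filter scintillation counting, 1.5 h incubation. Screened in duplicate at 25 µM; hits then run in concentration-response up to 50 µM; loss of binding fitted versus DMSO.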
# [12] = molecular target: mouse Cholecystokinin, CCK1 Receptor (CCKA), Cckar (gene 12425) (UniProt O08786); test: NVS_GPCR_mCCKAPeripheral: NovaScreen (NVS) G Protein-Coupled Receptor Assay for mouse Cholecystokinin, CCK1 Receptor (CCKA) (AID 2283285)
# Summary of the method: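 Radioligand competitive displacement on mouse pancreatic membranes, 2 h incubation; filter-based scintillation counting, loss of signal versus DMSO. Single-concentration screen at 25 uM in duplicate, actives retested in concentration-response up to 50 uM.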
# [13] = molecular target: mouse Cholecystokinin, CCK2 Receptor (CCKB), Cckbr (gene 12426) (UniProt P56481); test: NVS_GPCR_mCKKBCentral: NovaScreen (NVS) G Protein-Coupled Receptor Assay for mouse Cholecystokinin, CCK2 Receptor (CCKB) (AID 2283293)
# Summary of the method: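 Radioligand displacement binding on mouse forebrain membranes, 2 h exposure, filter-based scintillation counting. Primary screen in duplicate at 25 uM; actives (e.g. ≥30% inhibition) retested in concentration-response up to 50 uM; loss of binding signal relative to DMSO.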
# [14] = molecular target: guinea pig Bradykinin Receptor B2 (BK2), BDKRB2 (gene 100135486) (UniProt O70526); test: NVS_GPCR_gBK2: NovaScreen (NVS) G Protein-Coupled Receptor Assay for guinea pig Bradykinin Receptor B2 (BK2) (AID 2283292)
# Summary of the method: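 Radioligand displacement on guinea pig ileum membranes for 1 h, read by filter-based scintillation counting; loss of signal relative to DMSO. Compounds were screened in duplicate at 25 uM, and those passing the threshold were retested in concentration-response up to 50 uM.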
# [15] = molecular target: rat Serotonin, 5-Hydroxytryptamine Receptor (5HT), Non-Selective Binding, Htr1a (gene 24473) (UniProt P19327); test: NVS_GPCR_r5HT_NonSelective: NovaScreen (NVS) G Protein-Coupled Receptor Assay for rat Serotonin, 5-Hydroxytryptamine Receptor (5HT), Non-Selective Binding (AID 2283295)
# Summary of the method: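 Radioligand displacement on rat cortical membranes, 1 h incubation, filter-based scintillation counting. Primary duplicates at 25 uM, actives retested in concentration series; loss of signal fitted against DMSO as baseline.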
# [16] = molecular target: rat Neurokinin-1 Receptor (NK1), Tacr1 (gene 24807) (UniProt P14600); test: NVS_GPCR_rNK1: NovaScreen (NVS) G Protein-Coupled Receptor Assay for rat Neurokinin-1 Receptor (NK1) (AID 2283309)
# Summary of the method: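 Rat submaxillary gland membranes; radioligand displacement read by filter-based scintillation counting after 1 h. Primary screen in duplicate at 25 uM; actives retested in concentration series; loss of binding fitted versus DMSO.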
# [17] = molecular target: rat Gamma-Aminobutyric Acid Type B Receptor (GABBR), Gabbr1 (gene 81657) (UniProt Q9Z0U4); test: NVS_GPCR_rGABBR: NovaScreen (NVS) G Protein-Coupled Receptor Assay for rat Gamma-Aminobutyric Acid Type B Receptor (GABBR) (AID 2283301)
# Summary of the method: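 Radioligand displacement on rat cortical membranes, 1 h, filter-based scintillation counting. Primary screen at 25 uM in duplicate; compounds passing threshold re-tested in concentration-response up to 50 uM; loss of binding fitted against DMSO.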
# rat Opioid Receptor, Non-selective Sodium (Na+) Binding, Oprm1 (gene 25601), sequence (P33535 whole entry, looked up): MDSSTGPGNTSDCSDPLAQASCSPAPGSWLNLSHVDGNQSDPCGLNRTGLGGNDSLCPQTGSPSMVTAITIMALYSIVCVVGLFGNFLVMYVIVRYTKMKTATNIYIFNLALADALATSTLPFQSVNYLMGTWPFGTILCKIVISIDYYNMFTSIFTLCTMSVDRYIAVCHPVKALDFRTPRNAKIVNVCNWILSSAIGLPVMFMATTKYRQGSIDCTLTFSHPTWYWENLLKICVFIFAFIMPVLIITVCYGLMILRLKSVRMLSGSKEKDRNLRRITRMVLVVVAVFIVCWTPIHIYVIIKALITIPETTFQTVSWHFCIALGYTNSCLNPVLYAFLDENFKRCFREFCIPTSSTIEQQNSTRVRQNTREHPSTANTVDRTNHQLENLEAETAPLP
# Adra2b (gene 24174), sequence (P19328 whole entry, looked up): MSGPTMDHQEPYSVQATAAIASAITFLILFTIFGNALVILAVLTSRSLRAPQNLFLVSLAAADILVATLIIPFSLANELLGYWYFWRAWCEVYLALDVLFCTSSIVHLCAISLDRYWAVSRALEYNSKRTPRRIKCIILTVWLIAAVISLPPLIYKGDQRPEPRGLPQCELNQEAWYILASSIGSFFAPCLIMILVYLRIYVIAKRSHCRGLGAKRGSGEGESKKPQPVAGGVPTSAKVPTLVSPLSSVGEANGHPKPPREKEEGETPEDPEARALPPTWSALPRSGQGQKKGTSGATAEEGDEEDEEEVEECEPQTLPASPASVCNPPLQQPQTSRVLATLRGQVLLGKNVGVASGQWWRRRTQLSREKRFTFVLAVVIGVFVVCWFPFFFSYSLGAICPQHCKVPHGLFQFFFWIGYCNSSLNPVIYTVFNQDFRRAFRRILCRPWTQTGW
# guinea pig Serotonin, 5-Hydroxytryptamine Receptor 4 (5HT4), HTR4 (gene 100135548), sequence (O70528 whole entry, looked up): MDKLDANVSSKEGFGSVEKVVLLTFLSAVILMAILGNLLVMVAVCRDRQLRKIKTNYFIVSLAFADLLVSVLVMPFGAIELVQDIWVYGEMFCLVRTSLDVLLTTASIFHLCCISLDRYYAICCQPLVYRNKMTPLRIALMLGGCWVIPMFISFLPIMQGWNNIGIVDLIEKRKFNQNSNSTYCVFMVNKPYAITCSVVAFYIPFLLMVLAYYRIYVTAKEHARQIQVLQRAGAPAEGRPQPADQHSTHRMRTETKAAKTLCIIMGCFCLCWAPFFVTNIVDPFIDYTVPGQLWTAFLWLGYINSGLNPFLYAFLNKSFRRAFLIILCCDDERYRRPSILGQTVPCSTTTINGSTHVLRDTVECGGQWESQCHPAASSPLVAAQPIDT
# rat Adrenergic, Alpha 1A Receptor (Adra1A), Adra1a (gene 29412), sequence (P43140 whole entry, looked up): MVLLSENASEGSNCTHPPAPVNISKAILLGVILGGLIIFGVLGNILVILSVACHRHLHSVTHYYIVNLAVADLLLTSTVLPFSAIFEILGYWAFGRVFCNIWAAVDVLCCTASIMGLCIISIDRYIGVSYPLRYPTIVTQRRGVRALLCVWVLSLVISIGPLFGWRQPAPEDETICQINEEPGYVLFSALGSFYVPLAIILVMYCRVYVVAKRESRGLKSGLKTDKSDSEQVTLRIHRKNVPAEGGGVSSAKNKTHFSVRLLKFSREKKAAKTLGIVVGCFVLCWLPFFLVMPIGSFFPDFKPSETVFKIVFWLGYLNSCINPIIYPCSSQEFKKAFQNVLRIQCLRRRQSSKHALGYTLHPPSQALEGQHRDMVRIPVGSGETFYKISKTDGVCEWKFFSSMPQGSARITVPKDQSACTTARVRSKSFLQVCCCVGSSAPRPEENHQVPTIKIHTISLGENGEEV
# rat Adrenergic, Alpha 1, Non-selective Receptor (Adra1), Adra1a (gene 29412), sequence (P43140 whole entry, looked up): as above
# mouse Cholecystokinin, CCK1 Receptor (CCKA), Cckar (gene 12425), sequence (O08786 whole entry, looked up): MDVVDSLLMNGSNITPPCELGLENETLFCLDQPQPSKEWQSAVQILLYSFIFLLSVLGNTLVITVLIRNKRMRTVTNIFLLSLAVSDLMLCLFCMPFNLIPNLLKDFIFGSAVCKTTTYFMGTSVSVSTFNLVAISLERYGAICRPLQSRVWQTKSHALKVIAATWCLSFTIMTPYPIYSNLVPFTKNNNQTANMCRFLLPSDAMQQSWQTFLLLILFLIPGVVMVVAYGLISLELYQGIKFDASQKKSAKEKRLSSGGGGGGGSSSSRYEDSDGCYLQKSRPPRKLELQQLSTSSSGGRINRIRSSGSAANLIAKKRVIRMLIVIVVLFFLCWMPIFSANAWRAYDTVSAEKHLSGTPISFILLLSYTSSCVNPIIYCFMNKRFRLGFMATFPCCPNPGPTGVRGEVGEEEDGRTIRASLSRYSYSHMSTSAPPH
# rat Serotonin, 5-Hydroxytryptamine Receptor 1 (5HT1), Non-Selective Binding, Htr1a (gene 24473), sequence (P19327 whole entry, looked up): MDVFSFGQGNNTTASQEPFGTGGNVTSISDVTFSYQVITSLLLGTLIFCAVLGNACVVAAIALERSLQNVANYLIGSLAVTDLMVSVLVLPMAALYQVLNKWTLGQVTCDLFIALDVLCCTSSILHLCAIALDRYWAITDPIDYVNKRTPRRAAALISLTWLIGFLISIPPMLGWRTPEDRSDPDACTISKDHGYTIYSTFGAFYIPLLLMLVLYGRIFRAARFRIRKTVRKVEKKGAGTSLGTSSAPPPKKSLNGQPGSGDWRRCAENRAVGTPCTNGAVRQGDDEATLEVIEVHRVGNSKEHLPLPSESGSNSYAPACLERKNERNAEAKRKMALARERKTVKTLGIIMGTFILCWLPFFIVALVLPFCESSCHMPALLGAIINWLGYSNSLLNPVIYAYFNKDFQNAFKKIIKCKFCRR
# rat Neurokinin-3 Receptor (NK3), Tacr3 (gene 24808), sequence (P16177 whole entry, looked up): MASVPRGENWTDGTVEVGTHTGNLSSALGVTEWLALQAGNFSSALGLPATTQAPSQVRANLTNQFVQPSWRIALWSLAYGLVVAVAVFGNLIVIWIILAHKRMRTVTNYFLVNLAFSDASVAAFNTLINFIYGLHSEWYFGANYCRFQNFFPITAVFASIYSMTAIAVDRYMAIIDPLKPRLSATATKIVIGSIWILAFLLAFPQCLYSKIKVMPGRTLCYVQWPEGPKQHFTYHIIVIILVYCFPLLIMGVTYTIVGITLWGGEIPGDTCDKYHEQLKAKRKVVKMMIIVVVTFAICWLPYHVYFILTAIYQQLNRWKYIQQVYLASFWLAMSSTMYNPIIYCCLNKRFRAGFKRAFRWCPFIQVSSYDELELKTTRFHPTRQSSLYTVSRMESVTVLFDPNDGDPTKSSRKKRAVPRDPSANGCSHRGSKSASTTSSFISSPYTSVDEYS
# rat Serotonin, 5-Hydroxytryptamine Receptor (5HT), Non-Selective Binding, Htr1a (gene 24473), sequence (P19327 whole entry, looked up): as the sequence (P19327 whole entry, looked up) above
# rat Neurokinin-1 Receptor (NK1), Tacr1 (gene 24807), sequence (P14600 whole entry, looked up): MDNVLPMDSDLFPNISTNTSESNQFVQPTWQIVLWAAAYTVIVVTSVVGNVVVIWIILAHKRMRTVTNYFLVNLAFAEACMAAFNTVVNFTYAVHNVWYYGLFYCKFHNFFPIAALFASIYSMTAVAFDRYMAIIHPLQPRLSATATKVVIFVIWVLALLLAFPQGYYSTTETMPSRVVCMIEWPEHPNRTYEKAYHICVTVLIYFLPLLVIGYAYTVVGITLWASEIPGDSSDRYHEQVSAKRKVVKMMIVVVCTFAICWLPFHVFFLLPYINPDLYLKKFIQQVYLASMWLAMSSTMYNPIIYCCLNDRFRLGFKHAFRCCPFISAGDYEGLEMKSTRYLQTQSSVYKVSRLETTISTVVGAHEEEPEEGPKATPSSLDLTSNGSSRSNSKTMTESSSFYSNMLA
# rat Adrenergic Receptor, Alpha 2 (Adra2), Non-selective Binding, Adra2a (gene 25083), sequence (P22909 whole entry, looked up): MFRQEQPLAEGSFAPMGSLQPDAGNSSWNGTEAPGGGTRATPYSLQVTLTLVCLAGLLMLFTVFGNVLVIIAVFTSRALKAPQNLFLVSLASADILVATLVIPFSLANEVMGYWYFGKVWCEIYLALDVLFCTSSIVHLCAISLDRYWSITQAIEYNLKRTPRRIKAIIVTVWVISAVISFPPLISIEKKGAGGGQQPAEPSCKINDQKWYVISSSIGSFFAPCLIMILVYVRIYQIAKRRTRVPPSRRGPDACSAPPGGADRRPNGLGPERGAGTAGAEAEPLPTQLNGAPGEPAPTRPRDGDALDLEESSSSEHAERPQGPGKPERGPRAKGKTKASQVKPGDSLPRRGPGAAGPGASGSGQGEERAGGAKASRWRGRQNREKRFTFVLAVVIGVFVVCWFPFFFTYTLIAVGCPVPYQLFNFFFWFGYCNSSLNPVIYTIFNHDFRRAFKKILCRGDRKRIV
compound,measurement,setting,value
Cn1cnc2c1c(=O)[nH]c(=O)n2C,outcome,[1],inactive
same,outcome,[2],inactive
NC(=Nc1ccccc1)Nc1ccccc1,outcome,[3],inactive
same,AC50,[4],8.43 µM (active)
same,outcome,[5],inactive
same,AC50,Adra2b (gene 24174),11.7 µM (active)
COC(=O)[C@H]1[C@H]2C[C@@H]3c4[nH]c5cc(OC)ccc5c4CCN3C[C@H]2C[C@@H](OC(=O)c2cc(OC)c(OC)c(OC)c2)[C@@H]1OC,AC50,[6],5.47 µM (active)
same,outcome,[7],inactive
same,AC50,[8],7.12 µM (active)
same,AC50,[9],5.67 µM (active)
same,AC50,[2],21.1 µM (active)
same,AC50,[10],10.6 µM (active)
same,AC50,[11],21.1 µM (active)
CCC(C)N(C)C(=O)c1cc2ccccc2c(-c2ccccc2Cl)n1 (centres undefined),AC50,[12],10.8 µM (active)
same,AC50,[6],7.29 µM (active)
same,AC50,[13],2.61 µM (active)
same,AC50,[10],6.96 µM (active)
CCN(CC)CCOc1ccc(C(=C(Cl)c2ccccc2)c2ccccc2)cc1,AC50,[12],21.4 µM (active)
same,AC50,[6],4.76 µM (active)
same,AC50,[7],21 µM (active) and 5.8 µM (active) and 15.9 µM (active)
same,AC50,[3],7.75 µM (active)
same,outcome,[14],inactive
same,AC50,[9],11.4 µM (active)
same,AC50,[15],21 µM (active)
same,AC50,[4],21 µM (active)
same,AC50,[2],21 µM (active)
same,AC50,Adra2b (gene 24174),16 µM (active)
same,AC50,[16],21 µM (active)
same,AC50,[11],21 µM (active)
CC(COCC(C)OC(=O)c1ccccc1)OC(=O)c1ccccc1 (centres undefined),outcome,[7],inactive
CCc1cc(C2=C(C(=O)O)N(c3ccccc3C(F)(F)F)S(=O)(=O)c3ccccc32)cc2c1OCO2,AC50,[12],16.6 µM (active)
same,AC50,[6],4.11 µM (active)
CC(C)(C)c1ccccc1,outcome,[1],inactive
same,outcome,[11],inactive
C=CCc1ccc(OC)c(OC)c1,outcome,[7],inactive
Cc1cc(SC2=C(O)C[C@@](CCc3ccc(N)cc3)(C(C)C)OC2=O)c(C(C)(C)C)cc1CO,outcome,[12],inactive
same,outcome,[15],inactive
same,outcome,[4],inactive
same,outcome,[17],inactive
same,outcome,Adra2b (gene 24174),inactive
same,outcome,[11],inactive
O=C(O)c1[nH]n(-c2ccc(S(=O)(=O)O)cc2)c(=O)c1N=Nc1ccc(S(=O)(=O)O)cc1,AC50,[1],5.69 µM (active)
same,outcome,[3],inactive
same,AC50,[9],15.9 µM (active)
